In PubChem BioAssay one finds z-score and composite z-score data, which are given here for 13 molecules.

Test [1] is described as follows: E. coli DRC41 culture turbidity changes, primary screen, E. coli filamentation inducer project, strain DRC41, OD650, 48 h (AID 1152).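 Note: E. coli MC1000 strain DRC41 lacking acrAB efflux pump and sulA.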 Conditions: E. coli DRC41 (acrAB sulA), higher = more signal, called active from +8 up or from −8 down.
The nature of test [2]: small-molecule binders of probe aLefty1, primary screen, biochemical, small-molecule microarray, 635/667 nm fluorescence (AID 1153).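 Note: score merges spot fluorescence with signal-to-noise ratio from the scanned slide images.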 Conditions: higher = more signal.
Test [3] is described as follows: PSAC antagonists in infected red cells, primary screen, cell-based, P. falciparum Indochina, OD700, 1 h (AID 1154). Conditions: P. falciparum Indochina infected RBC osmotic lysis, higher = more signal, called active from +8 up or from −8 down.
Test [4] is described as follows: PSAC antagonists in infected red cells, primary screen, cell-based, P. falciparum Indochina, OD700, 2 h (AID 1155).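 Note: lysis reports solute entry through the parasite surface anion channel PSAC; channel blockers reduce lysis of infected cells.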 The settings on record: P. falciparum Indochina infected erythrocytes, osmotic lysis OD700; higher = more signal, called active from +8 up or from −8 down.
Test [5] is described as follows: osmotic lysis modulators in infected erythrocytes, primary screen, PSAC antagonist project, cell-based, P. falciparum Indochina, OD700, 3 h (AID 1156). The settings on record: higher = more signal, called active from +8 up or from −8 down.
Test [6] in a line: PSAC antagonists in infected red cells, primary screen, cell-based, P. falciparum Indochina, OD700, 18 h (AID 1157). Conditions: P. falciparum Indochina infected erythrocytes, osmotic lysis OD700, 18 h; higher = more signal, called active from +8 up or from −8 down.
The nature of test [7]: modulators of S6 phosphorylation in cells, primary screen, cell-based, A549, cytoblot, luminescence, serum-stimulated (AID 1158).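 Note: serum-stimulated A549 lung adenocarcinoma cells; signal is phosphorylated S6 detected by cytoblot immunostaining with HRP secondary.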 Conditions: A549 phospho-S6 cytoblot, 5 h, higher = more signal.
The target in test [8] is NADPH oxidase 2 (Homo sapiens) (UniProt P04839). The experiment in a line: NOX2-dependent H2O2 signal modulators, primary screen, NOX inhibitor project, cell-based, HEK293-NOX2, PMA-stimulated, Amplex Red fluorescence (AID 1159). Note: test concentration not given here. Conditions: 45 min, higher = more signal, called active from +8 up or from −8 down.
The target of test [9] is NADPH oxidase 4 (Homo sapiens) (UniProt Q9NPH5). The experiment in a line: NOX4-dependent H2O2 signal modulators, primary screen, NOX inhibitor project, cell-based, HEK293-NOX4, tetracycline-induced, Amplex Red fluorescence (AID 1160). The settings on record: 45 min, higher = more signal, called active from +8 up or from −8 down.
The target of test [10] is NADPH oxidase 5 (Homo sapiens) (UniProt Q96PH1). The experiment in a line: NOX5-dependent H2O2 signal modulators, primary screen, NOX inhibitor project, cell-based, HEK293-NOX5, Amplex Red fluorescence (AID 1161). Conditions: HEK293-NOX5, ionomycin, 45 min, higher = more signal.

The source made the active and inactive calls.

Sequence of NADPH oxidase 2 (Homo sapiens) (P04839 whole entry, looked up): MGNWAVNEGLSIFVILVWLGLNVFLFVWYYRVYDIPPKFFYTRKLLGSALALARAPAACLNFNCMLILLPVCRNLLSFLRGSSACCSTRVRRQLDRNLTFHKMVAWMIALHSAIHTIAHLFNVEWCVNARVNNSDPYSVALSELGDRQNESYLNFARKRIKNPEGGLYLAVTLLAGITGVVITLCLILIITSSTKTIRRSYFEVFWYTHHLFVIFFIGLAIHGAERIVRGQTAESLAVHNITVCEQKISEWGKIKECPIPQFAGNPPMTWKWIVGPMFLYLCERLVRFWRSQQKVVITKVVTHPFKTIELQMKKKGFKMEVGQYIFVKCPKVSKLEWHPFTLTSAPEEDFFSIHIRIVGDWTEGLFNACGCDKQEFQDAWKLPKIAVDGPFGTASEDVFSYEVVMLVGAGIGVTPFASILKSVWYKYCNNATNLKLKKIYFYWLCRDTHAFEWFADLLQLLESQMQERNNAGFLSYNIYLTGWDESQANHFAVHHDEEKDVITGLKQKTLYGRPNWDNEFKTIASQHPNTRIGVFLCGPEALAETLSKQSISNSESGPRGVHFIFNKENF
Sequence of NADPH oxidase 5 (Homo sapiens) (Q96PH1 whole entry, looked up): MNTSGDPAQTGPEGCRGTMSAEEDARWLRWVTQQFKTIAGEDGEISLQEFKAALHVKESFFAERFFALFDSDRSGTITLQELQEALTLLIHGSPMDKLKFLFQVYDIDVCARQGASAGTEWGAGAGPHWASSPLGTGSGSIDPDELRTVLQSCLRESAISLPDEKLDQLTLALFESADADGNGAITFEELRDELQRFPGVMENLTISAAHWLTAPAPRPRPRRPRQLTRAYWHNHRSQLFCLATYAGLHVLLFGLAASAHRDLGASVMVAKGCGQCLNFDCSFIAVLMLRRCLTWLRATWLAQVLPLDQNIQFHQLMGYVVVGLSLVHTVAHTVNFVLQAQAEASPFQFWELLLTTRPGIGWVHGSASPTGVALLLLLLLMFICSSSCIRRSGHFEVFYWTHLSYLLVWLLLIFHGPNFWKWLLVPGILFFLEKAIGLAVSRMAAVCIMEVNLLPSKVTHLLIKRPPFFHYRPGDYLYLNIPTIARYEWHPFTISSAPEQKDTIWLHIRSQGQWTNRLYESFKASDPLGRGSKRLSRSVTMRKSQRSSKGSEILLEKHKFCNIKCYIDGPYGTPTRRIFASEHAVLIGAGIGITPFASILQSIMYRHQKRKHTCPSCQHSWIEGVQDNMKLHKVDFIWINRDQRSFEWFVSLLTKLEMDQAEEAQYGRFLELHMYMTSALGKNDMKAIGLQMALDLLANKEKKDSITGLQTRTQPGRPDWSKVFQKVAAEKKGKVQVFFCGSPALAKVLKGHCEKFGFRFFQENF
Sequence of NADPH oxidase 4 (Homo sapiens) (Q9NPH5 whole entry, looked up): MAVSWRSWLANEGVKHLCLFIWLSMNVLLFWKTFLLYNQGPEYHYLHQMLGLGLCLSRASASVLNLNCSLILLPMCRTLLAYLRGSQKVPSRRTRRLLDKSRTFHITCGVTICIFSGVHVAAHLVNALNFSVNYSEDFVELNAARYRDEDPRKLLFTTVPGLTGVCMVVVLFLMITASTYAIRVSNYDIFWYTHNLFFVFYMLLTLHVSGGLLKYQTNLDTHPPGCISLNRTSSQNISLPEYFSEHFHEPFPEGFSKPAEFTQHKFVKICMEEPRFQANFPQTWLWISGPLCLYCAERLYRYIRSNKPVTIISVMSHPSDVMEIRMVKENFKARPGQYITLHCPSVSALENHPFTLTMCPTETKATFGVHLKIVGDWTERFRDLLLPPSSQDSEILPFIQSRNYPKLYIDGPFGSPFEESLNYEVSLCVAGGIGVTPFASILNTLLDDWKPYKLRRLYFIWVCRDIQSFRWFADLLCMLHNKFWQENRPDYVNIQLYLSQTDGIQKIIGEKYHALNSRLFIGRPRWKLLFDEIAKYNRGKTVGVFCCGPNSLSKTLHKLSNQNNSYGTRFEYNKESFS

On to `CC(C)=C1C(=O)C(c2ccccc2)=C2CN3C(=O)N(CCc4ccccc4)C(=O)[C@]3(Cc3ccccc3)[C@H]21`, for which the z-score in [1] is -1.7 (inactive); in test [3], 20.9 (active); in [4] it was 3.79 (inactive); in test [5], 1.3 (inactive); in [6], 0.913 (inactive); in test [7], -0.621. The z-score in test [8] was -0.379 (inactive); in [9] it was 0.1 (inactive); in test [10], 0.365. The same molecule came in with a composite z-score in test [2] of 0.341.
On to `Cc1ccc(S(=O)(=O)N[C@H]2COC(=O)CC=C[C@H](C)COC(=O)N[C@@H](C)C(=O)CC=C[C@@H]2C)cc1`, for which the z-score in test [1] is 0.0157 (inactive); in test [3] it was 1.3 (inactive); in test [4] it was 0.678 (inactive); in test [5], 1.1 (inactive); in test [6], 0.451 (inactive); in test [7], 1.87. For the same molecule, the figures for the z-score in test [8], in test [9] and in [10] were 0.142 (inactive), -1.45 (inactive) and -0.213, respectively. Besides, the composite z-score in test [2] was -0.191.
`CN(C)c1ccc(C(O)C2C=CC3C(=O)NC(=O)C3N2Nc2ccc(Cl)cc2Cl)cc1` (stereo not given): the z-score in test [1] was -0.85 (inactive); in [3], 3.51 (inactive); in [4], 0.567 (inactive); in test [5] it was 1.45 (inactive); in test [6], 1.27 (inactive); in test [7] it was -0.645. For the same molecule, the z-score in test [8] was -1.15 (inactive); in test [9] it was -4.56 (inactive); in test [10], -2.72. Moreover, the composite z-score in test [2] is 0.68.
In the case of `Cc1cc(C)c(C(O)C2C=CC3C(=O)N(C)C(=O)C3N2N2CCCCC2)c(C)c1` (stereo not given), the z-score in [1] was -1.06 (inactive); in test [3], -0.245 (inactive); in test [4] it was 0.827 (inactive); in test [5] it was -0.285 (inactive); in [6] it was 1.12 (inactive); in [7], -1.01. Moreover, the z-score in test [8] is -0.669 (inactive); in test [9] it was 0.167 (inactive); in [10], -1.23. The molecule further returned a composite z-score in test [2] of 0.554.
In the case of `COc1ccc(CCNC(=O)[C@@]2(c3ccc([N+](=O)[O-])cc3)CC(=O)N(C(C)C)[C@@H]2c2ccc(CO)cc2)cc1`, the z-score is 1.6 (inactive) in test [1]; 4.07 (inactive) in test [3]; 0.208 (inactive) in test [4]; 1.44 (inactive) in [5]; 0.621 (inactive) in [6]; 0.54 in [7]. In addition, the values for the z-score in [8], in test [9] and in [10] were 0.891 (inactive), 0.433 (inactive) and 0.24, respectively. For the same molecule, the composite z-score in [2] is -0.0353.
`O=C1O[C@H](c2ccccc2)[C@H](c2ccccc2)N2[C@H]1[C@@H](C(=O)Nc1nc3ccccc3s1)[C@]1(C(=O)Nc3ccc(C#CC4(O)CCCCCC4)cc31)[C@H]2c1ccc(O)cc1`: the z-score in test [1] is -1.07 (inactive); in test [3] it was 0.797 (inactive); in test [4] it was 1.57 (inactive); in [5], 0.315 (inactive); in [6], 1.38 (inactive); in [7], -0.0907. For the same molecule, the z-score in test [8] was 1.03 (inactive); in test [9], -0.14 (inactive); in [10] it was 0.842. In addition, in test [2], the composite z-score turned out to be 0.308.
For `CCCC/C=C/[C@H]([C@@H](O)Cc1ccccc1)N(CC#Cc1ccccc1)Cc1ccccc1Br`, the z-score in test [1] was 2.99 (inactive); in test [3], 2.63 (inactive); in [4] it was 1.29 (inactive); in test [5], -0.0195 (inactive); in [6], 0.522 (inactive); in [7] it was 0.108. For the same molecule, the z-score in test [8] is -0.424 (inactive); in [9], 0.426 (inactive); in test [10], -0.622. In addition, the composite z-score in test [2] is -0.0061.
For `CCCC[C@@H]1C[C@H]1[C@@H](NC(=O)c1cccs1)c1ccc(Cl)cc1`, the z-score in test [1] is -1.06 (inactive); in [3] it was 0.492 (inactive); in test [4], -0.696 (inactive); in test [5] it was 1.13 (inactive); in test [6], -1.93 (inactive); in test [7], 1.38. For the same molecule, the figures for the z-score in test [8], in test [9] and in test [10] were -3.93 (inactive), -6.76 (inactive) and -2.26, respectively. The composite z-score in [2] was -0.124.
With `COc1ccc(CCN2C(=O)[C@@]3(c4ccc([N+](=O)[O-])cc4)CC(=O)N(CC45CC6CC(CC(C6)C4)C5)[C@@H]3c3ccc(CO)cc32)cc1`, the z-score is 0.683 (inactive) in test [1]; 1.39 (inactive) in test [3]; 0.77 (inactive) in test [4]; 0.393 (inactive) in test [5]; 0.427 (inactive) in [6]; -0.385 in [7]. For the same molecule, the values for the z-score in test [8], in [9] and in [10] were -0.447 (inactive), -0.968 (inactive) and 1.43, respectively. Besides, the composite z-score in test [2] came out at 0.585.
As to `C=C(COC)/C(=C/C[C@@H](OC(=O)c1ccncc1)c1ccc(OCCO)cc1)c1cc(C(=O)OC)ccc1OC`, the z-score in test [1] is 2.31 (inactive); in test [3], 14.6 (active); in test [4], 0.629 (inactive); in [5] it was 1.35 (inactive); in test [6], -1.53 (inactive); in test [7], 0.866. The z-score is 1.98 (inactive) in test [8], 2.24 (inactive) in test [9] and -0.63 in [10]. Moreover, the composite z-score in test [2] worked out at 0.0686.
`CCCC=C(CCC)[C@@H](NS(=O)(=O)c1ccc(-c2ccccc2)cc1)c1ccc(C(=O)OC)cc1`: the z-score is -2.25 (inactive) in test [1]; 0.757 (inactive) in test [3]; -0.515 (inactive) in [4]; 0.248 (inactive) in test [5]; -1.71 (inactive) in test [6]; 2.45 in test [7]. Moreover, the values for the z-score in test [8], in test [9] and in test [10] were -4.5 (inactive), -4.82 (inactive) and -2.09, respectively. Further, the composite z-score in test [2] is -0.202.
For the molecule `C=CC[C@]1(C(=O)O)N=C(c2ccc(OCCCO)cc2)O[C@H]1c1ccccc1`, the z-score in test [1] was 1.14 (inactive); in test [3] it was 11.7 (active); in test [4], 0.66 (inactive); in [5] it was 0.211 (inactive); in test [6], 0.198 (inactive); in test [7] it was 0.663. Also, the z-score is -0.343 (inactive) in [8], 0.388 (inactive) in test [9] and 1.22 in test [10]. Further, the composite z-score in [2] is -0.0984.
Take `O=[N+]([O-])c1ccc(C[n+]2ccc3ccc(O)cc3c2)o1`: the z-score in [1] is 0.653 (inactive); in [3], 1.08 (inactive); in [4] it was -0.678 (inactive); in test [5], -0.859 (inactive); in test [6] it was -1.53 (inactive); in test [7], 0.829. Further, the z-score in [8] is -0.94 (inactive); in [9], -1.09 (inactive); in test [10], -0.424. In addition, the composite z-score in test [2] is -0.283.
